Results taken from the supplement of paper PMC10849652.
About 7,900 targets were measured; listed, in parts, are those with a hit and a random draw of the rest. About 0.6% of all pairs of compound and target were hits.

Tests used:
Assay in all cases: log2 fold change, soluble protein after heating vs DMSO (PISA); higher = thermal stabilisation; K562 cells, 10 uM, 30 min; active = over 0.2 and 3.5 SD of the protein, either way, in both replicates (recomputed)
[1] = compound: CS(=O)(=O)c1ccc(-c2cnc(N)c(C(=O)Nc3ccccc3)n2)cc1
Method in brief: (§1)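 Soluble protein was quantified by TMTpro 16plex LC-MS/MS after channel sums were equalised. It was obtained as the supernatant after 21,000xg for 90 min from pooled aliquots of K562 cells (2×10^6 cells/mL, 10 μM compound, 30 min) heated for 3 min across 48°C-58°C and extracted in PBS with 0.5% NP-40 at 4°C. Thermal stability values are relative to control samples and come from duplicates. They are given as log2 fold changes.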

crizotinib = compound: C[C@@H](Oc1cc(-c2cnn(C3CCNCC3)c2)cnc1N)c1c(Cl)ccc(F)c1Cl [crizotinib]
Method in brief: as §1

[2] = compound: C[C@@H]1COCCN1C2=NC(=NC(=C2)C3(CC3)S(=O)(=O)C)C4=C5C=CNC5=CC=C4
Method in brief: as §1

[3] = compound: C[C@H](C1=CC=C(C=C1)C(=O)NC2=C3C=CNC3=NC=C2)N
Method in brief: as §1

duvelisib = compound: C[C@H](Nc1ncnc2nc[nH]c12)c1cc2cccc(Cl)c2c(=O)n1-c1ccccc1 [duvelisib]
Method in brief: as §1

gandotinib = compound: Cc1cc(Nc2cc(CN3CCOCC3)c3nc(C)c(Cc4ccc(Cl)cc4F)n3n2)n[nH]1 [gandotinib]
Method in brief: as §1

tozasertib = compound: Cc1cc(Nc2cc(N3CCN(C)CC3)nc(Sc3ccc(NC(=O)C4CC4)cc3)n2)n[nH]1 [tozasertib]
Method in brief: as §1

[4] = compound: Cc1cc(SCc2sc(-c3ccc(C(F)(F)F)cc3)nc2C)ccc1OCC(=O)O
Method in brief: as §1

doramapimod = compound: Cc1ccc(-n2nc(C(C)(C)C)cc2NC(=O)Nc2ccc(OCCN3CCOCC3)c3ccccc23)cc1 [doramapimod]
Method in brief: as §1

ispinesib = compound: Cc1ccc(C(=O)N(CCCN)[C@@H](c2nc3cc(Cl)ccc3c(=O)n2Cc2ccccc2)C(C)C)cc1 [ispinesib]
Method in brief: as §1

bafetinib = compound: Cc1ccc(NC(=O)c2ccc(CN3CC[C@H](N(C)C)C3)c(C(F)(F)F)c2)cc1Nc1nccc(-c2cncnc2)n1 [bafetinib]
Method in brief: as §1

[5] = compound: Cc1cccc(CC(=O)N2CCc3c2ccc(-c2cn(C)c4ncnc(N)c24)c3F)n1
Method in brief: as §1

nilotinib = compound: Cc1cn(-c2cc(NC(=O)c3ccc(C)c(Nc4nccc(-c5cccnc5)n4)c3)cc(C(F)(F)F)c2)cn1 [nilotinib]
Method in brief: as §1

[6] = compound: Cc1nc(Nc2n[nH]c3c2CN(C(=O)N[C@H](CN(C)C)c2ccccc2)C3(C)C)c2sccc2n1
Method in brief: as §1

dasatinib = compound: Cc1nc(Nc2ncc(C(=O)Nc3c(C)cccc3Cl)s2)cc(N2CCN(CCO)CC2)n1 [dasatinib]
Method in brief: as §1

[7] = compound: Cc1ncc(-c2ccnc(Nc3ccc(S(C)(=O)=O)cc3)n2)n1C(C)C
Method in brief: as §1

[8] = compound: Cn1cc(-c2ccc3c(c2)CCN3C(=O)Cc2cccc(C(F)(F)F)c2)c2c(N)ncnc21
Method in brief: as §1

[9] = compound: Cn1cc(-c2ccc3nnc(C(F)(F)c4ccc5ncccc5c4)n3n2)cn1
Method in brief: as §1

tipifarnib = compound: Cn1cncc1[C@@](N)(c1ccc(Cl)cc1)c1ccc2c(c1)c(-c1cccc(Cl)c1)cc(=O)n2C [tipifarnib]
Method in brief: as §1

mubritinib = compound: FC(F)(F)c1ccc(/C=C/c2nc(COc3ccc(CCCCn4ccnn4)cc3)co2)cc1 [mubritinib]
Method in brief: as §1

Measured: log2 fold change

SMAP2 (UniProt Q8WU79)
Sequence of UniProt Q8WU79 (Q8WU79 whole entry, looked up): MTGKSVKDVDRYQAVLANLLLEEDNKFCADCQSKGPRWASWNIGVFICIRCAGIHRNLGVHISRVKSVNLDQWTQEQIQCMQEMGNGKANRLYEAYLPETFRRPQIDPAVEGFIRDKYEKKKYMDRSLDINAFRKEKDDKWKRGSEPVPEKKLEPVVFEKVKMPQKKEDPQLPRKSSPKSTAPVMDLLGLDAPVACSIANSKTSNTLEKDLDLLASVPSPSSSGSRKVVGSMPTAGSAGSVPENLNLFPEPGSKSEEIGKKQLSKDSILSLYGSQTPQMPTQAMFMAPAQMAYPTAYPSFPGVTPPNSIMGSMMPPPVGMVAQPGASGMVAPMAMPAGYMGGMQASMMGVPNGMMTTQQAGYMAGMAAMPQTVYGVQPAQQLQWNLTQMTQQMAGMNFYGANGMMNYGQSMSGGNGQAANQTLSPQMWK
inactive: [1] 0.04 | crizotinib 0.097 | [2] 0.015 | [3] 0.04 | duvelisib 0.02 | gandotinib -0.011 | tozasertib 0.058 | [4] 0.096 | doramapimod -0.047 | ispinesib -0.006 | bafetinib 0.01 | [5] -0.025 | nilotinib -0.078 | [6] -0.039 | dasatinib -0.135 | [7] 0.044 | [8] -0.022 | [9] -0.004 | tipifarnib -0.014 | mubritinib 0.018

SMAP (UniProt O00193)
Sequence of UniProt O00193 (O00193 whole entry, looked up): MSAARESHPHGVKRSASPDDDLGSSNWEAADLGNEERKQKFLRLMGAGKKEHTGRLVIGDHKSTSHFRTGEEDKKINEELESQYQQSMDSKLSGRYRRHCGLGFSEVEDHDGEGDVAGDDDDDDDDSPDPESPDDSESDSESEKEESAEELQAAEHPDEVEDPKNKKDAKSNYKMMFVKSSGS
inactive: [1] 0.004 | crizotinib -0.06 | [2] -0.01 | [3] -0.082 | duvelisib 0.017 | gandotinib -0.032 | tozasertib 0 | [4] -0.03 | doramapimod 0.023 | ispinesib -0.015 | bafetinib 0.043 | [5] -0.022 | nilotinib -0.004 | [6] 0.006 | dasatinib 0.033 | [7] -0.011 | [8] 0.005 | [9] -0.027 | tipifarnib -0.042 | mubritinib 0.038

TBC1D24 (UniProt Q9ULP9)
Sequence of UniProt Q9ULP9 (Q9ULP9 whole entry, looked up): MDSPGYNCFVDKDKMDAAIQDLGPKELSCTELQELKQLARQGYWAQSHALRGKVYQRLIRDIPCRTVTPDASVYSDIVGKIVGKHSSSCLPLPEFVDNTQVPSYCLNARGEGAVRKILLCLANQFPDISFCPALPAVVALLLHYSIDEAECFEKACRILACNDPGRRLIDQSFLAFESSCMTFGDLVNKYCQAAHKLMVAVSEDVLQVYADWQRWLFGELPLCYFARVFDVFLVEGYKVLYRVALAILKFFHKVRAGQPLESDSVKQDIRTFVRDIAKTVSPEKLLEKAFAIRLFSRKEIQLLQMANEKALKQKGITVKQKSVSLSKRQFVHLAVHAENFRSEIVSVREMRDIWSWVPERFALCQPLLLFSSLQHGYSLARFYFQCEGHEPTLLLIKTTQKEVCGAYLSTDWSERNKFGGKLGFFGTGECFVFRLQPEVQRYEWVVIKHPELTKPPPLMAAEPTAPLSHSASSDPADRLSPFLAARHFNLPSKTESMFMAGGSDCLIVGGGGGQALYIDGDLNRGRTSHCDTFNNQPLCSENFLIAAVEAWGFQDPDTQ
inactive: [1] 0.018 | crizotinib -0.235 | [2] 0.08 | [3] -0.014 | duvelisib 0.04 | gandotinib -0.361 | tozasertib -0.119 | [4] 0.073 | doramapimod 0.061 | ispinesib -0.218 | bafetinib -0.007 | [5] 0.049 | nilotinib -0.069 | dasatinib -0.15 | [7] -0.219 | [8] 0.098 | [9] -0.045 | tipifarnib -0.106 | mubritinib 0.097
active: [6] -0.318

SNW1 (UniProt Q13573)
Sequence of UniProt Q13573 (Q13573 whole entry, looked up): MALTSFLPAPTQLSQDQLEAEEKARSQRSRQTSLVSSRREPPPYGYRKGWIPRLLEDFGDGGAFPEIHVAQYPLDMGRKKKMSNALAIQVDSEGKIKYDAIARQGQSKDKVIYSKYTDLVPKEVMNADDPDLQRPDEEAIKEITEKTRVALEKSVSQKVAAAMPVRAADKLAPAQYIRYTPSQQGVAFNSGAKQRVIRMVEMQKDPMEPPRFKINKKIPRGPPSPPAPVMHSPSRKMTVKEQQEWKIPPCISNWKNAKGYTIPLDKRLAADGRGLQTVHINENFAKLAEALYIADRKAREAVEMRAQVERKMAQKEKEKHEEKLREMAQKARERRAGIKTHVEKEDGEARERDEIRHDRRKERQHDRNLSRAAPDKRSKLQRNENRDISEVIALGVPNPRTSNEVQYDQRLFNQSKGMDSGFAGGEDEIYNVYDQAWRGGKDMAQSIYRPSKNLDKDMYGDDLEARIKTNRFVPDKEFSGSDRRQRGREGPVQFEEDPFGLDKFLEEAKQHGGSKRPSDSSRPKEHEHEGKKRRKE
inactive: [1] -0.035 | crizotinib 0.068 | [2] -0.062 | [3] 0.015 | duvelisib -0.016 | gandotinib 0.045 | tozasertib -0.015 | [4] -0.045 | doramapimod 0 | ispinesib -0.048 | bafetinib -0.049 | [5] -0.071 | nilotinib 0.004 | [6] 0.067 | dasatinib 0.027 | [7] 0.088 | [8] -0.055 | [9] -0.043 | tipifarnib 0.026 | mubritinib -0.006

SLC25A38 (UniProt Q96DW6)
Sequence of UniProt Q96DW6 (Q96DW6 whole entry, looked up): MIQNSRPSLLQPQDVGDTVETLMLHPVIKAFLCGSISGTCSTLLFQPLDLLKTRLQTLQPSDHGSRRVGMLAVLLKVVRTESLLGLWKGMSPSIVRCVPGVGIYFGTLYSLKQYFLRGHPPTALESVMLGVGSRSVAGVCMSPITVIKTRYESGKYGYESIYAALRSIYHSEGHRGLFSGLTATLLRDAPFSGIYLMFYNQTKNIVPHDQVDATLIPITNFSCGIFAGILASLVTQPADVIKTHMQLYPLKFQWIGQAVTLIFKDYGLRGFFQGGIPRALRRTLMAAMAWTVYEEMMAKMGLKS
inactive: [1] 0.146 | crizotinib 0.105 | [2] 0.045 | [3] 0.002 | duvelisib 0.088 | gandotinib -0.035 | tozasertib -0.003 | [4] -0.058 | doramapimod 0.001 | ispinesib 0 | bafetinib -0.08 | [5] -0.03 | nilotinib -0.03 | [6] 0.023 | dasatinib 0.143 | [7] -0.114 | [8] 0.022 | [9] 0.019 | tipifarnib 0.043 | mubritinib 0.052

SPG21 (UniProt Q9NZD8)
Sequence of UniProt Q9NZD8 (Q9NZD8 whole entry, looked up): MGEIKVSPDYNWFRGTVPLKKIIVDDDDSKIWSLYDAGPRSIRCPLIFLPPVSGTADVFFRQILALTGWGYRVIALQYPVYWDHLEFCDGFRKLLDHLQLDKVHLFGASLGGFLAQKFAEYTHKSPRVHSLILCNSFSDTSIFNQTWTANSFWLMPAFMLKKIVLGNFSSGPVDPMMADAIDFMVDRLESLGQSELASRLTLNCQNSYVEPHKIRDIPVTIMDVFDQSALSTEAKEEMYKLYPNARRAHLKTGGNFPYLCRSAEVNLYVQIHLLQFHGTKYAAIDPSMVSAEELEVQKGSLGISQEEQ
inactive: [1] 0.077 | crizotinib -0.24 | [2] 0.053 | [3] 0.013 | duvelisib 0.003 | gandotinib 0 | tozasertib 0.026 | [4] 0.052 | doramapimod 0.091 | ispinesib -0.093 | bafetinib 0.158 | [5] -0.129 | nilotinib -0.173 | [6] -0.06 | dasatinib -0.087 | [7] 0.171 | [8] 0.022 | [9] 0.027 | tipifarnib -0.115 | mubritinib -0.042

STX7 (UniProt O15400)
Sequence of UniProt O15400 (O15400 whole entry, looked up): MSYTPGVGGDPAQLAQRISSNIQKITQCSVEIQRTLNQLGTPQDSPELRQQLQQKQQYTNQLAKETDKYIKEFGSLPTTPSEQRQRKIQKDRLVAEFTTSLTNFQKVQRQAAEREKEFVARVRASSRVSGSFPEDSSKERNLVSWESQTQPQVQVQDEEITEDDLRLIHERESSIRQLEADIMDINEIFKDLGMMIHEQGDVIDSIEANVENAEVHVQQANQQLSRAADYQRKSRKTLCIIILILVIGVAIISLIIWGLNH
active: ispinesib -0.246
inactive: [1] 0 | crizotinib -0.187 | [2] 0.015 | [3] -0.042 | duvelisib -0.023 | gandotinib -0.18 | tozasertib -0.021 | [4] -0.055 | doramapimod 0.04 | bafetinib -0.06 | [5] -0.135 | nilotinib 0.009 | [6] 0.013 | dasatinib 0.03 | [7] -0.017 | [8] -0.007 | [9] 0.029 | tipifarnib 0.025 | mubritinib 0.007
